Among all 47,000 compounds or so, about 2,500 (5.3%) were called active. Many of the other results were omitted from the sample, so actives are more common in it than they were. A number with no mark means an inactive call. Rule as the data show it: active = inhibition above about 30%; inactive = the rest.

Sequence of Ubiquitin carboxyl-terminal hydrolase 30 (Homo sapiens) (Q70CQ3 whole entry, looked up): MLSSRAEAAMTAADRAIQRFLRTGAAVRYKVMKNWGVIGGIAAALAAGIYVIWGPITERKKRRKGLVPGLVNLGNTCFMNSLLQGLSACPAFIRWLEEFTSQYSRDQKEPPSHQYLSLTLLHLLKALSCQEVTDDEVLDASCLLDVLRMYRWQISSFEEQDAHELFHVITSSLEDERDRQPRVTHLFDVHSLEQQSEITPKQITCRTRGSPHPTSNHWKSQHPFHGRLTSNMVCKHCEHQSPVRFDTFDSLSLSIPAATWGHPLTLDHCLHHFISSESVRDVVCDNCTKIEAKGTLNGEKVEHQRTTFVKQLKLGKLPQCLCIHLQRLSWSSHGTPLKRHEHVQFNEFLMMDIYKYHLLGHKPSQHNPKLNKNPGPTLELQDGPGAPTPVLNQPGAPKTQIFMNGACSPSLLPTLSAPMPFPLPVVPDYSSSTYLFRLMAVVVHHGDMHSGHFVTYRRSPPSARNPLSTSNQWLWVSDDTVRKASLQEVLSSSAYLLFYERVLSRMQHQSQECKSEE

This test addresses Ubiquitin carboxyl-terminal hydrolase 30 (Homo sapiens) (UniProt Q70CQ3). Briefly: blocks human USP30 ubiquitin-rhodamine cleavage (AID 1645860). Conditions: purified USP30, Ub-rhodamine cleavage fluorescence; at 25 µM; stronger effect = higher value.
Consider `c1cc(CNCc2ccc3c(c2)OCO3)ccn1`, for which the inhibition is 0.888%.

In the case of `Cc1cc(F)ccc1NC(=O)c1cc(C2CC2)n2nccc2n1`, the inhibition is -33.1%.

With `CCCOc1ccc(CNC(=O)C2CCCN(c3nnc(N4CCCC4=O)s3)C2)cc1` (configuration not stated), the inhibition was 5.69%.

As to `COc1ccc(C2c3c(oc4ccccc4c3=O)C(=O)N2c2cc(C)on2)cc1` (configuration not stated), the inhibition is 23.7%.

On to `Cc1cc(Nc2ncc(C)s2)cc(C2CCCN2c2ncccn2)n1` (configuration not stated), for which the inhibition is -49.2%.

Regarding `CCc1nc(SCC(=O)Nc2cccc3ccccc23)c2oc3ccccc3c2n1`, the inhibition is 47.2% (active).

For `CC(C)C(=O)Nc1nc2ccc(CCC(=O)Nc3ccc(F)cc3)cc2s1`, the inhibition is 26.5%.

As to `Cc1c(-c2noc(-c3cccc(N(C)C)c3)n2)nnn1Cc1cccc(F)c1`, the inhibition is -2.61%.

Take `O=C(CN(Cc1ccccc1Cl)S(=O)(=O)c1ccccc1F)NC(c1ccccc1)c1ccccc1`: the inhibition was 33.4% (active).

As for `Cc1ccc(-c2nc(C(=O)N3CCN(c4ccccn4)CC3)cs2)n1C`, the inhibition was -26.2%.

On to `COc1ccccc1NC(=O)Nc1ccc(CCc2nc3ccccc3[nH]2)cc1`, for which the inhibition is -27.4%.

For `Cc1ccc(CNC(=O)CCC(=O)N2Cc3cccn3-c3ccccc32)cc1`, the inhibition is -82.9%.

As to `COc1ccc(NC(=O)c2sc(N3CCOCC3)nc2-c2ccccc2)c(OC)c1`, the inhibition is 48.1% (active).

As to `CCc1nc(-c2ccc(-n3cc(C(=O)NCc4nc5ccc(C)cc5[nH]4)c(C)n3)cc2)no1`, the inhibition was 8.95%.

`O=C(CCCn1c(=O)c2ccccc2n(Cc2ccccc2F)c1=O)NC1CCCC1`: the inhibition is 15.8%.

`O=C(Cn1cc(SCc2cccc(F)c2)c2ccccc21)N1CCCCCC1`: the inhibition is 35.3% (active).

Take `Cc1c(Cl)cccc1NC(=O)C[n+]1cc(-c2ccc(Cl)cc2)n2c1CCC2`: the inhibition was 27.5%.

For `CCc1noc(-c2c(C)cc(C)n2CC(=O)NCc2cccc(F)c2)n1`, the inhibition is 19.8%.

As to `COc1ccc2ncc(S(=O)(=O)c3ccccc3)c(N3CCOCC3)c2c1`, the inhibition is -25.7%.

As for `Cc1cc(C)c(S(=O)(=O)Nc2ccc(Cn3cncn3)cc2)cc1C`, the inhibition was -29.3%.

Turning to `O=C(NCCc1ccccc1)c1cc2c(s1)CS(=O)(=O)C2`, the inhibition was -21.6%.

On to `O=C(Nc1ccc(Cl)cc1F)c1cc(-c2ccccn2)n[nH]1`, for which the inhibition was 12.6%.

As to `Cc1c(OCc2ccccc2)noc1C1CCN(CC(N)=O)CC1`, the inhibition was 6.2%.

On to `CC(C)CN1[C@H]2CCN(C(=O)c3ccccc3)CC[C@@H]2Oc2ccccc2S1(=O)=O`, for which the inhibition was 16.5%.

Turning to `CN1[C@@H](CCC(=O)N2CCc3ccccc32)CNC(=O)[C@@H]2[C@H]1CCN2Cc1ncc[nH]1`, the inhibition is -9.99%.

As for `CCN(CC)S(=O)(=O)c1ccc(C(=O)Nc2sc(C)c(C)c2C(N)=O)cc1`, the inhibition was 36.2% (active).

On to `COc1cc(OC)cc(-c2nnc(NC(=O)c3ccc([N+](=O)[O-])o3)o2)c1`, for which the inhibition is 40.1% (active).

Take `COc1ccc(C2=CC(c3ccc(Cl)cc3)n3ncc(C(=O)Nc4ccccc4)c3N2)cc1` (configuration not stated): the inhibition is -15.7%.

With `Cc1nc(-c2ccc(C)c(S(=O)(=O)NCc3ccccc3Cl)c2)cs1`, the inhibition was 34.4% (active).

In the case of `COc1ccc(S(=O)(=O)N(C(=O)c2ccccc2)c2ccc3oc4c(c3c2)CCCC4)cc1`, the inhibition was -10.1%.

As for `O=S(=O)(Nc1cccc(O)c1)c1ccc2oc3ccc(S(=O)(=O)Nc4cccc(O)c4)cc3c2c1`, the inhibition is 42.9% (active).

Turning to `COc1ccc(CC(=O)Nc2cnc(-c3ccccc3)nc2)cc1`, the inhibition is -102%.

Consider `COc1ccccc1NC(=O)NCc1cnn2ccccc12`, for which the inhibition is 14.1%.

On to `Cc1ccc(NC(=O)C(OC(=O)c2ccc(S(=O)(=O)N3CCCC3)cc2)c2ccccc2)cc1` (configuration not stated), for which the inhibition was 0.818%.

As for `c1ccc(-c2csc3ncnc(NC4CCCc5ccccc54)c23)cc1` (configuration not stated), the inhibition is -52.1%.

In the case of `Cc1ccc(-c2noc(-c3cccc(OCC(=O)N(C)C)c3)n2)cc1`, the inhibition is 53.1% (active).

`Cc1cc2n(n1)CCCN2C(=O)CCC(=O)Nc1ccc(F)cc1F`: the inhibition is -24.2%.

As to `CCN1Cc2c(C(=O)NCCC(C)C)ncn2-c2ccccc2S1(=O)=O`, the inhibition is -4.42%.

`O=C(c1ccccc1Cl)N1CCc2c([nH]c3ccccc23)C1c1ccc2c(c1)OCO2` (configuration not stated): the inhibition is -14.6%.

With `Cc1ccc2c(c1)C(c1ccccc1)N(C(=O)c1ccc(S(=O)(=O)N3CCOCC3)cc1)CC(=O)N2` (configuration not stated), the inhibition is 32.4% (active).

As to `Cc1ccccc1CNC(=O)N1CCC2(CC1)NC(=O)[C@H]1CN(c3ncccn3)C[C@H]12`, the inhibition is 25.7%.

As to `COc1cccc(-c2cc3c(=O)n(Cc4nc(-c5ccccc5C)no4)ccn3n2)c1`, the inhibition is -2.78%.

For `Cn1ccc(-c2cc(C(=O)NC3CC3)c3ccccn23)n1`, the inhibition was -423%.

On to `NC(=Nc1cccnc1)c1ccc2ccccc2n1`, for which the inhibition was 4.02%.

For the compound `COc1ccc(C)cc1NC(=O)Cn1c(=O)nc(N(C)c2ccccc2)c2ccccc21`, the inhibition is 0.767%.

In the case of `CC1=C(c2ccc(C)cc2)S(=O)(=O)NC1=NCc1cccc(Br)c1`, the inhibition was 3.77%.

As to `O=C(CSc1nnc(-c2ccc3c(c2)OCO3)n1-c1ccccc1)OCC(=O)c1ccccc1`, the inhibition is 69.9% (active).

In the case of `CC(C)C(=O)N1CCN(C(=O)Cc2ccccc2)CC2(CC(=O)N(C)C2)C1` (configuration not stated), the inhibition was 17%.

In the case of `Cc1ccc(CNC(=O)c2cnn3c4c(cnc23)C(=O)CCC4)cc1`, the inhibition is -12.6%.

For the compound `Cc1sc(NC(=O)c2ccc(S(=O)(=O)N(C)CC3CCCO3)cc2)c(C(N)=O)c1C` (configuration not stated), the inhibition was -70.8%.

On to `O=C(Cc1nc(-c2ccccn2)n[nH]1)NC1CCCCCC1`, for which the inhibition was -21.9%.

Regarding `Cc1ccc(Nc2nc(NCC(=O)Nc3cc(C)ccc3C)nc(Nc3ccc(C)cc3)n2)cc1`, the inhibition was -44%.

`COc1ccc(-c2nc(N(Cc3ccccc3)C(=O)CN3CCOCC3)sc2C)cc1`: the inhibition is -14.4%.

For `Cc1ccc(NC(=O)CCC(=O)N(c2ccccc2)c2ccccc2)cc1Cl`, the inhibition is 17.2%.

As for `CCN1C(=O)c2c(C(=O)NC3CC3)ncn2CC1(C)C(=O)NC1CCCC1` (configuration not stated), the inhibition was 9.61%.

In the case of `Fc1cc(F)cc(CNc2cc(-n3ccnc3)ncn2)c1`, the inhibition was 0.587%.

With `COc1ccc(-c2cc(=O)oc3c(C)c(OCc4ccccc4F)ccc23)cc1`, the inhibition is 44% (active).

By inhibition is commonly meant the change of the read-out against control, counted positive when it falls.

The values are drawn from PubChem BioAssay AID1645860 (Buhrlage Lab, Dana-Farber Cancer Institute and Novartis …, 2021).
